Laboratory results reported in PubChem BioAssay (NCI).
The panel holds about 83,000 compounds, 20% with a hit somewhere; the sample as a whole holds those more often.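 For each line, cells grew in 96-well plates with the test compound present at a single concentration for 48 hours.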 Activity calls are given as the source filed them. How the source made its calls: active means growth percent below 10; inactive means the rest.

Columns and labels:
Assay in all cases: NCI-60 one-dose screen, 48 h (100 = growth as untreated, 0 = no growth, -100 = all killed)
Conditions in all cases: 10 µM
NCI-H23 lung = system: NCI-H23 lung
NCI-H226 lung = system: NCI-H226 lung
NCI-H322M lung = system: NCI-H322M lung
HOP-62 NSCLC = system: HOP-62 NSCLC
NCI-H460 lung = system: NCI-H460 lung
NCI-H522 lung = system: NCI-H522 lung
A549/ATCC NSCLC = system: A549/ATCC NSCLC
786-0 renal = system: 786-0 renal
COLO 205 colon = system: COLO 205 colon
DU-145 prostate = system: DU-145 prostate
MALME-3M melanoma = system: MALME-3M melanoma
MDA-MB-231 breast = system: MDA-MB-231 breast
SF-268 CNS = system: SF-268 CNS
SF-295 CNS = system: SF-295 CNS
SF-539 CNS = system: SF-539 CNS
UACC-257 melanoma = system: UACC-257 melanoma
M14 melanoma = system: M14 melanoma
HCT-15 colon = system: HCT-15 colon
K-562 leukemia = system: K-562 leukemia
RXF 393 renal = system: RXF 393 renal

Measured: growth

COc1ccc(NC(=O)CSc2nc3ccccc3c(=O)n2CCc2ccccc2)cc1
inactive: NCI-H23 lung 92.2% | NCI-H226 lung 93.9% | NCI-H322M lung 81.5% | HOP-62 NSCLC 48.3% | NCI-H460 lung 75.5% | NCI-H522 lung 105% | A549/ATCC NSCLC 75.1% | 786-0 renal 95.3% | COLO 205 colon 95.5% | DU-145 prostate 101% | MALME-3M melanoma 60.3% | MDA-MB-231 breast 61.5% | SF-268 CNS 53.7% | SF-295 CNS 91.5% | SF-539 CNS 79.5% | UACC-257 melanoma 87.9% | M14 melanoma 75.3% | HCT-15 colon 92.1%

O=C(Nc1ccncc1)C(=O)c1cn(S(=O)(=O)c2cccc(Cl)c2)c2ccccc12
inactive: NCI-H23 lung 54.2% | NCI-H226 lung 77.9% | NCI-H322M lung 102% | HOP-62 NSCLC 79.3% | NCI-H460 lung 82.2% | NCI-H522 lung 32.1% | A549/ATCC NSCLC 75.5% | 786-0 renal 72.8% | COLO 205 colon 117% | DU-145 prostate 83.9% | K-562 leukemia 19.8% | MDA-MB-231 breast 87.4% | RXF 393 renal 89.2% | SF-268 CNS 80.9% | SF-295 CNS 55.8% | SF-539 CNS 67.3% | UACC-257 melanoma 78.1% | M14 melanoma 47% | HCT-15 colon 49.2%

CN(C)CCOc1nc2ccccc2c2c1-c1ccc(Cl)cc1C2=O
active: NCI-H23 lung -43.9% | NCI-H226 lung 3.47% | NCI-H322M lung -34% | HOP-62 NSCLC -20.4% | NCI-H460 lung -20.7% | NCI-H522 lung -65.5% | A549/ATCC NSCLC -28.4% | COLO 205 colon -76.1% | DU-145 prostate -14.2% | K-562 leukemia -29.9% | RXF 393 renal -35.6% | SF-268 CNS -25.3% | SF-295 CNS -27.9% | SF-539 CNS -1.7% | UACC-257 melanoma -68% | M14 melanoma -83.4% | HCT-15 colon 5.59%
inactive: 786-0 renal 12.7% | MDA-MB-231 breast 14.8%

COc1cc(C2CC(c3ccc(Nc4ccnc5cc(Cl)ccc45)cc3)=NN2c2ccc(Cl)cc2)cc(OC)c1OC (stereo not drawn)
active: NCI-H522 lung 9.33% | K-562 leukemia 6.22%
inactive: NCI-H23 lung 74.4% | NCI-H226 lung 82.9% | NCI-H322M lung 75.8% | HOP-62 NSCLC 46.8% | NCI-H460 lung 43.4% | A549/ATCC NSCLC 44.6% | 786-0 renal 68.8% | COLO 205 colon 75.7% | DU-145 prostate 64% | MDA-MB-231 breast 42.6% | RXF 393 renal 60.4% | SF-268 CNS 48.5% | SF-295 CNS 28.8% | SF-539 CNS 59.3% | UACC-257 melanoma 61.3% | M14 melanoma 38.2% | HCT-15 colon 45.4%

O=C1OCC2=C1C(c1cccc(Br)c1)c1cc3c(cc1N2CCO)CCC3 (stereo not drawn)
active: NCI-H226 lung -15.7% | NCI-H460 lung -6.92% | NCI-H522 lung -31.4% | COLO 205 colon -29.1% | DU-145 prostate -28.9% | MDA-MB-231 breast -13% | SF-295 CNS -9.25% | SF-539 CNS -1.5% | HCT-15 colon 8.3%
inactive: NCI-H23 lung 21.1% | NCI-H322M lung 36.8% | HOP-62 NSCLC 28.4% | A549/ATCC NSCLC 12.5% | 786-0 renal 19.1% | K-562 leukemia 19.4% | RXF 393 renal 29.5% | SF-268 CNS 14.4% | M14 melanoma 12.8%

Oc1[nH]c2ccc(Cl)cc2c1/C=c1/ccc2c(c1)N=C(c1cccs1)N=2
inactive: NCI-H23 lung 64.4% | NCI-H226 lung 85% | NCI-H322M lung 78.4% | HOP-62 NSCLC 83.1% | NCI-H460 lung 66.1% | NCI-H522 lung 53.3% | A549/ATCC NSCLC 63.5% | 786-0 renal 66.7% | COLO 205 colon 73% | DU-145 prostate 58.7% | K-562 leukemia 30.9% | MDA-MB-231 breast 91.2% | RXF 393 renal 49.7% | SF-295 CNS 41.4% | SF-539 CNS 81.3% | UACC-257 melanoma 48.5% | M14 melanoma 77.1% | HCT-15 colon 55.4%

COc1ccc2c(c1)sc1nc(-c3ccccc3)c(-c3ccc(O)c(OC)c3)n12
inactive: NCI-H23 lung 88.2% | NCI-H226 lung 94.1% | NCI-H322M lung 89.7% | HOP-62 NSCLC 79.1% | NCI-H460 lung 69.8% | NCI-H522 lung 76.4% | A549/ATCC NSCLC 64.2% | 786-0 renal 84.9% | COLO 205 colon 71.4% | DU-145 prostate 107% | K-562 leukemia 30.7% | MDA-MB-231 breast 90.7% | RXF 393 renal 104% | SF-268 CNS 88.7% | SF-295 CNS 81.2% | SF-539 CNS 86.9% | UACC-257 melanoma 83.8% | M14 melanoma 38.1% | HCT-15 colon 47.1%

CCCCCCCCCCCCCC[n+]1ccc(C(N)=O)cc1
active: NCI-H226 lung -7.94% | NCI-H460 lung 0.582% | NCI-H522 lung -21.7% | 786-0 renal -12.1% | COLO 205 colon -100% | K-562 leukemia 9.07% | MDA-MB-231 breast -35.3% | RXF 393 renal -52.4% | SF-268 CNS -12.5% | SF-295 CNS -27.8% | SF-539 CNS -3.7% | UACC-257 melanoma 9.72% | M14 melanoma -45.1%
inactive: NCI-H23 lung 16.7% | NCI-H322M lung 58.8% | HOP-62 NSCLC 10.5% | A549/ATCC NSCLC 33.6% | DU-145 prostate 22.8% | HCT-15 colon 62.6%

O=C1OCC2=C1C(c1ccc(Cl)c(Cl)c1)c1cc3c(cc1N2CCO)OCCO3 (stereo not drawn)
inactive: NCI-H23 lung 32.5% | NCI-H226 lung 25.4% | NCI-H322M lung 37.3% | HOP-62 NSCLC 34.1% | A549/ATCC NSCLC 22.6% | 786-0 renal 25.7% | K-562 leukemia 17.8% | MDA-MB-231 breast 26.6% | SF-268 CNS 43.1% | UACC-257 melanoma 59.9% | M14 melanoma 12.4% | HCT-15 colon 18.3%
active: NCI-H460 lung 6.2% | NCI-H522 lung -26.7% | COLO 205 colon -11.9% | DU-145 prostate 6.74% | RXF 393 renal 8.18% | SF-295 CNS -12.8% | SF-539 CNS 2.76%
